Measured values taken from PubChem BioAssay (NCATS).
Results filed as inconclusive are left out. Active and inactive are the calls of the source. Calls follow the shape of the dose curve; as a rule, active = well fitted curve in the direction sought with a large enough effect; inconclusive = small, poorly fitted or top-dose-only effect, or another doubt; inactive = no such curve, though single readings can be large; an effect the other way counts as inactive or inconclusive.

Tests used:
HaCat [1] = experiment: Cytotoxic Profiling of Annotated Libraries Using Quantitative High-Throughput Screening (AID 1296008); conditions: Five cell lines viability, CellTiter-Glo ATP luminescence, 48-72 h; max response: active compounds read low; also: nearly all actives have a fitted effect of over 60% in size; as to max response: % is scaled to controls: 0 for no effect and ±100 for the full control effect
Procedure, shortened: (§1)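 Cells exposed to compounds for 48 or 72 hr at 37 degrees Celsius. Viability read as ATP-coupled luminescence with CellTiter-Glo after 10 min at room temperature.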

NIH3T3 [2] = experiment: as above; conditions: Five cell lines viability, CellTiter-Glo ATP luminescence, 48-72 h; max response: active compounds read low
Procedure, shortened: as §1

HACAT [3] = experiment: qHTS assay to identify novel small-molecules to repurpose for Merkel cell carcinoma treatment (AID 1296009); conditions: MCC and control cell lines, CellTiter-Glo viability, 72 h; at 44.8 µM (top of the series) unless noted; also: nearly all actives have a fitted effect of over 60% in size
Procedure, shortened: (§2)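 Dose-response viability screen; 72 hr exposure at 37 degree celsius; CellTiter-Glo added, 10 min room temperature, luminescence read; RLUs scaled between no-cell and DMSO wells.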

C33A = experiment: Primary qHTS to identify gynecologic anti-cancer compounds using libraries of approved drugs and bioactive compounds (AID 1345084); conditions: Gynecologic cancer cell panel viability, ATPlite luminescence, 48 h; series mostly up to 57.5 µM; also: nearly all actives have a fitted effect of over 55% in size; also: potency is read from the fitted curve at half-maximal effect; as to activity change, negative = cytotoxicity: % is scaled to controls: 0 for no effect and ±100 for the full control effect
Procedure, shortened: (§3)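 Five-concentration response, 48 h; readout is ATP-driven luciferase luminescence.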

CAOV3 = experiment: as above; conditions: Gynecologic cancer cell panel viability, ATPlite luminescence, 48 h; series mostly up to 57.5 µM
Procedure, shortened: as §3

CASKI = experiment: as above; conditions: Gynecologic cancer cell panel viability, ATPlite luminescence, 48 h; series mostly up to 57.5 µM
Procedure, shortened: as §3

Es-2 = experiment: as above; conditions: Gynecologic cancer cell panel viability, ATPlite luminescence, 48 h; series mostly up to 57.5 µM
Procedure, shortened: as §3

HeLa = experiment: as above; conditions: Gynecologic cancer cell panel viability, ATPlite luminescence, 48 h; series mostly up to 57.5 µM
Procedure, shortened: as §3

Hek293T = experiment: as above; conditions: Gynecologic cancer cell panel viability, ATPlite luminescence, 48 h, control line for the selectivity index; series mostly up to 57.5 µM
Procedure, shortened: as §3

JEG-3 = experiment: as above; conditions: Gynecologic cancer cell panel viability, ATPlite luminescence, 48 h; series mostly up to 57.5 µM
Procedure, shortened: as §3

OV90 = experiment: as above; conditions: Gynecologic cancer cell panel viability, ATPlite luminescence, 48 h; series mostly up to 57.5 µM
Procedure, shortened: as §3

PA-1 = experiment: as above; conditions: Gynecologic cancer cell panel viability, ATPlite luminescence, 48 h; series mostly up to 57.5 µM
Procedure, shortened: as §3

SKOV3 = experiment: as above; conditions: Gynecologic cancer cell panel viability, ATPlite luminescence, 48 h; series mostly up to 57.5 µM
Procedure, shortened: as §3

NIH3T3 [4] = experiment: qHTS assay to identify novel small-molecules to repurpose for Merkel cell carcinoma treatment (AID 1296009); conditions: MCC and control cell lines, CellTiter-Glo viability, 72 h; series mostly up to 44.8 µM; also: nearly all actives have a fitted effect of over 60% in size
Procedure, shortened: as §2

KB-3-1 = experiment: Cytotoxic Profiling of Annotated Libraries Using Quantitative High-Throughput Screening (AID 1296008); conditions: Five cell lines viability, CellTiter-Glo ATP luminescence, 48-72 h; max response: active compounds read low; also: nearly all actives have a fitted effect of over 60% in size; as to max response: % is scaled to controls: 0 for no effect and ±100 for the full control effect
Procedure, shortened: as §1

O=C(Nc1cc(C(F)(F)F)cc(C(F)(F)F)c1)c1cnc(Cl)nc1C(F)(F)F
inactive: outcome (HaCat [1]) | max response (NIH3T3 [2]) -1.85% | outcome (HACAT [3]) | Potency (C33A) | Potency (CAOV3) | Potency (CASKI) | Potency (Es-2) | Potency (HeLa) | Potency (Hek293T) | Potency (JEG-3) | Potency (OV90) | Potency (PA-1) | Potency (SKOV3)

Cc1cc(C)nc(SCC(=O)Nc2ncc(Cc3cccc4ccccc34)s2)n1
inactive: outcome (HaCat [1]) | max response (NIH3T3 [2]) -0.172% | outcome (HACAT [3]) | Potency (C33A) | Potency (CAOV3) | Potency (CASKI) | Potency (Es-2) | Potency (HeLa) | Potency (Hek293T) | Potency (JEG-3) | Potency (OV90) | Potency (PA-1) | Potency (SKOV3)

C/C=C\NC(=O)C1NC(=O)C(CC(N)=O)NC(=O)C(NC(=O)C(=O)C(C)CC)Cc2ccc(O)c(c2)-c2cccc3c2NC(=O)C3(O)C1O (centres undefined)
inactive: outcome (HaCat [1]) | max response (NIH3T3 [2]) -19% | outcome (HACAT [3]) inactive [at 17.4 µM] | Potency (C33A) | Potency (CASKI) | Potency (Es-2) | Potency (HeLa) | Potency (Hek293T) | Potency (JEG-3) | Potency (OV90) | Potency (SKOV3)

C=C1[C@H]2CC[C@H](C(=O)O)[C@@]23CC[C@H](C3)C1(C)C
inactive: max response (HaCat [1]) -74.2% | outcome (NIH3T3 [2]) | Potency (NIH3T3 [4]) | Potency (C33A) | Potency (CAOV3) | Potency (Es-2) | Potency (HeLa) | Potency (Hek293T) | Potency (JEG-3) | Potency (OV90) | Potency (PA-1) | Potency (SKOV3)

C[C@@H]1CCCN1CCc1cc2cc(-c3ccc(C#N)cc3)ccc2o1
inactive: max response (HaCat [1]) -29.3% | max response (KB-3-1) -23.6% | Potency (C33A) | Potency (CAOV3) | Potency (CASKI) | Potency (Es-2) | Potency (HeLa) | Potency (JEG-3) | Potency (SKOV3)

N#Cc1ccc(-c2ccc(S(=O)(=O)Nc3cccc(N)n3)cc2)cc1
inactive: outcome (HaCat [1]) | max response (NIH3T3 [2]) -2.42% | outcome (HACAT [3]) | Potency (C33A) | Potency (CASKI) | Potency (Es-2) | Potency (HeLa) | Potency (JEG-3) | Potency (OV90) | Potency (PA-1)

COC1C(O)C(OC2CCC3(C)C(CCC45CCC6C7(COC(=O)C7)OC4(O)C6(C)CCC35)C2)OC(C)C1OC1OC(CO)C(OC2OC(CO)C(O)C(O)C2O)C(O)C1O (centres undefined)
inactive: outcome (HaCat [1]) | max response (NIH3T3 [2]) 1.1% | outcome (HACAT [3]) inactive [at 9.27 µM] | activity change, negative = cytotoxicity (CAOV3) 5.13% [at 11.6 µM] | activity change, negative = cytotoxicity (CASKI) 22.8% [at 11.6 µM] | activity change, negative = cytotoxicity (HeLa) -19.8% [at 11.6 µM] | activity change, negative = cytotoxicity (OV90) -0.158% [at 11.6 µM] | activity change, negative = cytotoxicity (SKOV3) -3.24% [at 11.6 µM]

COc1ccc(S(=O)(=O)n2cnc3cc(C)c(C)cc32)cc1
inactive: max response (HaCat [1]) -14.6% | max response (KB-3-1) -13.8% | Potency (C33A) | Potency (CAOV3) | Potency (CASKI) | Potency (Es-2) | Potency (HeLa) | Potency (Hek293T) | Potency (JEG-3) | Potency (OV90) | Potency (SKOV3)

COc1cc2ncc(-c3ccccc3)nc2cc1OC
active: Potency (HeLa) 3.55 µM
inactive: outcome (HaCat [1]) | outcome (NIH3T3 [2]) | outcome (HACAT [3]) | Potency (NIH3T3 [4]) | Potency (C33A) | Potency (CAOV3) | Potency (CASKI) | Potency (Es-2) | Potency (Hek293T) | Potency (JEG-3) | Potency (OV90)

COc1ccc2[nH]c(=O)c3c(c2c1)OC(C)(C)C=C3
inactive: max response (HaCat [1]) -2% | outcome (KB-3-1) | Potency (C33A) | Potency (CAOV3) | Potency (CASKI) | Potency (Es-2) | Potency (HeLa) | Potency (JEG-3) | Potency (OV90) | Potency (PA-1) | Potency (SKOV3)

CC(=O)C1=CCC2C3CC=C4CC(O)CC(O)C4(C)C3C(O)CC12C (centres undefined)
inactive: max response (HaCat [1]) 1.07% | outcome (NIH3T3 [2]) | Potency (NIH3T3 [4]) | Potency (CAOV3) | Potency (HeLa) | Potency (Hek293T) | Potency (JEG-3) | Potency (OV90) | Potency (PA-1)

C#CCOc1ccc2c(c1)c(-c1ccc(C(C)C)cc1)nc(=O)n2C(C)C
inactive: outcome (HaCat [1]) | max response (NIH3T3 [2]) -1.76% | outcome (HACAT [3]) | Potency (C33A) | Potency (CAOV3) | Potency (CASKI) | Potency (Es-2) | Potency (HeLa) | Potency (Hek293T) | Potency (JEG-3) | Potency (PA-1) | Potency (SKOV3)

COC1=C(C(=O)O)N2C(=O)[C@@H](NC(=O)[C@H](N)C3=CCC=CC3)[C@H]2SC1
inactive: max response (KB-3-1) -6.73%

Cc1ccc(C)c(NS(=O)(=O)c2cc(C(=O)Nc3ccccc3-c3ccccc3)ccc2C)c1
inactive: max response (HaCat [1]) -22.2% | max response (NIH3T3 [2]) -13.7% | Potency (C33A) | Potency (CAOV3) | Potency (CASKI) | Potency (Es-2) | Potency (HeLa) | Potency (Hek293T) | Potency (JEG-3) | Potency (OV90) | Potency (PA-1) | Potency (SKOV3)
